Compound activity (PubChem BioAssay)
Rows were chosen to be rich in hits. Some 1.1% of all compounds tested hit in one or more screens of this group.
SRC2 inh – inhibits human steroid receptor coactivator 2; HEK293 GAL4-SRC2 luciferase reporter, luminescence; Q15596; 370,000 compounds, 0.17% hits; AID 651957; inhibition, % at 9 µM;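 active = inhibition above the mean inhibition of all tested compounds plus 3 SD, set per campaign, cut at about 52% in these data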;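 also: 0% = DMSO treated cells and 100% = cells given Gossypol at 36 µM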
SRC3 inh – inhibitors of human steroid receptor coactivator 3 (SRC3). 360,000 compounds, 0.17% hits. HEK293 GAL4-SRC3 luciferase reporter, luminescence. inhibition, % at 3.6 µM. Q9Y6Q9. AID 588352;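 active = inhibition above a per-campaign cutoff, the mean of all compounds plus 3 SD, cut at about 60% in these data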;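 also: 0% = DMSO-treated cells and 100% = gossypol-treated cells at 36 µM; higher means less SRC3-driven luciferase light from the GAL4 reporter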
NR5A2 inv ag – suppresses constitutive activity of human LRH-1. O00482. AID 602396. 360,000 compounds, 0.13% hits. inhibition, % at 3.6 µM. HEK293T StAR-luciferase reporter, LRH-1 transfected, 24 h;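 active = inhibition above the mean inhibition of all tested compounds plus 3 SD, cut at about 73% in these data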;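 also: 0% = DMSO wells and 100% = reporter-only cells lacking LRH-1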
NR2F2 inh – blocks human COUP-TFII nuclear receptor; P24468; HEK293T NGFI-A luciferase reporter, luminescence; inhibition, % at 8.6 µM; 370,000 compounds, 0.7% hits; AID 686940;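 active = inhibition above a per-plate cutoff, mean inhibition of test wells between control levels plus 3 SD, cut at about 38% in these data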;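 also: cells cotransfected with COUP-TFII expression vector driving the NGFI-A reporter; 0% = median of COUP-TF2 test wells and 100% = reporter-only cells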
NCOA1 inh – inhibits human SRC1 coactivator; Q15788; HEK293 GAL4-SRC1 luciferase reporter, luminescence; inhibition, % at 3.6 µM; 360,000 compounds, 0.12% hits;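 active = inhibition above the campaign mean plus 3 SD, with each screening campaign given its own cutoff, cut at about 60% in these data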;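 also: 0% = DMSO treated cells and 100% = gossypol at 36 µM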
GalR3 antagonist – blocks the human galanin receptor 3; O60755; HEK293 GalR3-CNG cAMP membrane potential fluorescence; galR3 body fused to GalR1 C-terminus; inhibition, % at 3 µM; 360,000 compounds, 0.44% hits; AID 651719;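 active = inhibition above the screen-wide average plus 3 SD, cut at about 13% in these data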;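 also: forskolin and galanin both at EC90 stimulate the cells; cAMP rise reported by CNG channel membrane potential dye signal; 0% = forskolin plus galanin with DMSO and 100% = forskolin alone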
Gal4-VP16 ctr – inhibits VP16 reporter, flagging COUP-TFII antagonist hits | HEK293 Gal4-VP16 luciferase reporter, luminescence | AID 687007 | shares compounds with NR2F2 inh | 2,500 compounds, 25% hits | inhibition, % at 8.5 µM; in the data active = inhibition above about 13%
NR2F2 inh conf – COUP-TFII (NR2F2) inhibition, confirmation assay; HEK293 NGFI-A luciferase reporter, luminescence; 2,500 compounds, 45% hits; shares compounds with NR2F2 inh; AID 687008; inhibition, % at 8.5 µM;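 active = mean inhibition over three repeats above a set limit taken from the earlier primary screen, cut at about 38% in these data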;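 also: 100% = cells given the luciferase reporter alone without the COUP-TF2 vector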
The depositor's hits bear a star; nt = no result given.

SMILES | SRC2 inh | SRC3 inh | NR5A2 inv ag | NR2F2 inh | NCOA1 inh | GalR3 antagonist | Gal4-VP16 ctr | NR2F2 inh conf
Cc1cccc2cc(-c3ccccc3)c(-c3ccccc3)c[n+]12 | 20.1 | 41.0 | 53.3 | 63.8* | 41.6 | 2.4 | 1.5 | 44.0*
Cn1nc(C(C)(C)C)cc1C(=O)NCC1CCN(C(=O)C(=O)c2cc3ccccc3o2)CC1 | -8.8 | nt | nt | 40.5* | nt | -7.6 | -3.3 | 10.8
O=C1NC(=Nc2ccccc2)S/C1=C\c1cccnc1 | -28.8 | 19.0 | 5.4 | 4.8 | -14.1 | 2.2 | nt | nt
CCC(=O)N1CCN(c2ccc(NC(=O)c3ccco3)cc2Cl)CC1 | -14.9 | -20.1 | -26.3 | -4.4 | -29.9 | -0.1 | nt | nt
Nc1ncnc2c(C3OC(CO)C(O)C3O)c[nH]c12 (stereo not drawn) | 69.5* | 94.0* | 99.5* | 81.8* | 94.2* | -5.6 | 48.9* | 80.6*
CC1=C(C(=O)NC2CCCc3c2cnn3-c2cccc(C)c2C)OCCO1 (stereo not drawn) | 24.3 | 8.6 | 25.5 | 55.9* | 15.1 | 0.3 | -1.8 | 44.5*
COc1ccc(-n2c(SCC(=O)Nc3cc(C)c(NC(=O)c4ccccc4)cc3OC)nnc2-c2ccccc2F)cc1 | 23.5 | nt | nt | 0.6 | nt | nt | nt | nt
Cc1nc(NCc2ccccn2)c2ccccc2n1 | 11.9 | 34.7 | 15.4 | 43.0* | 5.8 | -0.1 | 0.4 | 22.2
CCn1c(SCC(=O)c2ccc(-c3ccccc3)cc2)nnc1-c1ccccc1OC | 2.4 | nt | nt | 1.5 | nt | nt | nt | nt
CCN1/C(=C/c2ccc3cc(C)ccc3[n+]2CC)Sc2ccc3sccc3c21 | nt | 38.7 | 14.4 | nt | 30.7 | nt | nt | nt
NCCNC(=O)c1c(NC(=O)c2ccccc2)sc2c1CCCC2 | -44.8 | -36.5 | -14.3 | -5.0 | -31.9 | 1.5 | nt | nt
CCOC(=O)Cc1nn(CC)c(=O)c2ccccc12 | -14.1 | -10.0 | 3.2 | -23.0 | 2.9 | -1.5 | nt | nt
CN(C)C(=O)c1ccc(NC(=O)c2cccc(S(=O)(=O)N3CCCc4ccccc43)c2)cc1 | 13.6 | -15.9 | -44.1 | 39.0* | 2.0 | -5.2 | -6.3 | 0.5
CC(=O)Nc1ccc(S(=O)(=O)N2CCN=C2SCc2cccc(C)c2)cc1 | 0.3 | -20.8 | 7.6 | 6.6 | -12.3 | -1.0 | nt | nt
O=C(NCc1cccnc1)/C(=C/c1ccc(-c2ccc(Cl)cc2)o1)S(=O)(=O)c1ccccc1 | 65.5* | 67.7* | 56.2 | 49.0* | 52.4 | -5.3 | 45.1* | 44.0*
O=C(NCc1cccnc1)/C(=C\c1ccc(-c2ccc(Br)cc2)o1)S(=O)(=O)c1ccccc1 | 51.6 | 83.8* | 61.4 | 55.9* | 49.0 | 0.2 | 43.9* | 48.4*
Cc1cc(NC2CCCC2)n2ncc(-c3ccccc3)c2n1 | 34.0 | -2.0 | 36.4 | 47.5* | 31.3 | -9.6 | -20.5 | 51.8*
CCOC(=O)c1c(NC(=S)N2CCN(C)CC2)sc2c1CCN(C(=O)OCC)C2 | -11.2 | 34.9 | -12.5 | 39.3* | -4.5 | -1.8 | 0.6 | 7.6
COC(=O)[C@]12C[C@H](CC(=O)NCc3cccc(C(F)(F)F)c3)C(=O)N(CCC3=CCCCC3)C1=C[C@H](C1CCCC1)O[C@@H]2C | 11.6 | nt | nt | 3.6 | nt | nt | nt | nt
O=C(NCCc1ccc(F)cc1)c1ccc(Cl)c(S(=O)(=O)N2CCOCC2)c1 | 20.7 | 15.3 | 3.0 | 40.1* | 10.8 | -5.3 | -9.9 | 7.7
O=C(CN1CCCN(Cc2ccc(F)cc2Cl)C1=O)NC1CCCCCCC1 | 0.6 | 0.6 | -7.8 | 13.0 | -1.1 | -7.0 | nt | nt
COc1ccc2c(c1C(=O)/C=C/c1ccccc1)OC(C)(C)C=C2 | nt | nt | nt | -1.8 | nt | nt | nt | nt
